Where “and” joins values, the source holds several entries; their conditions need not be identical. Equal values may be shown once. Inconclusive results are not listed. Where a call stands in place of a potency, no number is given. A structure can be active in one record and inactive in another. Calls of active or inactive are those of the source. Calls come from the whole dose curve; as a rule, active = well fitted curve in the direction sought with a large enough effect in the repeat runs; inconclusive = weak or mixed curves; inactive = no such curve, though single readings can be large; an effect the other way counts as inactive or inconclusive.
System: not listed separately
Test: qHTS assay to identify small molecule antagonists of the androgen receptor (AR) signaling pathway using the MDA cell line - cell viability counter screen (AID 743041; note: nearly all actives have a fitted effect of over 45% in size; note: potency is the fitted concentration of half-maximal effect)
Conditions: MDA-kb2 viability, CellTiter-Fluor, 16 h, cells co-treated with R1881 androgen agonist; series mostly up to 70.3 µM; viability change, negative = cytotoxic: at the top concentration
How it was run: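 Same-well cytotoxicity was assessed by CellTiter-Fluor in MDA-kb2 AR-luc cells after 16 h of compound treatment under R1881 agonism.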

SMILES	Potency	viability change, negative = cytotoxic
OCCc1ccccc1	inactive	
CCCC(O)C(CC)CO (configuration not stated)	inactive	
CCCN(CCC)S(=O)(=O)c1ccc(C(=O)O)cc1	inactive	
Nc1ccc(S(=O)(=O)Nc2nccs2)cc1	inactive	
O=C(O)C(=O)O	inactive	
O=C(O)CCCCCCCC(=O)O	inactive	
N=C(N)c1ccc(OCCCCCOc2ccc(C(=N)N)cc2)cc1	inactive	
O=NO	inactive	
NC(N)=NC(=O)c1nc(Cl)c(N)nc1N	inactive	
Cc1cc(=O)[nH]c(=S)[nH]1	inactive	
O=C(O)c1[nH]n(-c2ccc(S(=O)(=O)O)cc2)c(=O)c1N=Nc1ccc(S(=O)(=O)O)cc1	15 µM (active) and 61.3 µM (active) and 57.1 µM (active)	
NS(=O)(=O)c1cc(C(=O)O)c(NCc2ccco2)cc1Cl	inactive	
Cc1noc(NS(=O)(=O)c2ccc(N)cc2)c1C	inactive	
CCCCOC(=O)CC(CC(=O)OCCCC)(OC(C)=O)C(=O)OCCCC	inactive	
CC(O)CO (configuration not stated)	inactive	
O=C(O)c1cc(N=Nc2ccc(S(=O)(=O)Nc3ccccn3)cc2)ccc1O		-15.7% (inactive)
CCCCC1C(=O)N(c2ccccc2)N(c2ccccc2)C1=O	inactive	
CCCCC(CC)COC(=O)/C=C/c1ccc(OC)cc1 (configuration not stated)	inactive	
NC(=O)c1ccccc1O	inactive	
O=C(O)CS	inactive	
O=S(=O)(O)NC1CCCCC1	inactive	
Cc1cn([C@H]2C[C@H](N=[N+]=[N-])[C@@H](CO)O2)c(=O)[nH]c1=O	inactive	

Molecular target: Androgen receptor (Homo sapiens) (UniProt P10275)
Sequence (P10275 whole entry, looked up): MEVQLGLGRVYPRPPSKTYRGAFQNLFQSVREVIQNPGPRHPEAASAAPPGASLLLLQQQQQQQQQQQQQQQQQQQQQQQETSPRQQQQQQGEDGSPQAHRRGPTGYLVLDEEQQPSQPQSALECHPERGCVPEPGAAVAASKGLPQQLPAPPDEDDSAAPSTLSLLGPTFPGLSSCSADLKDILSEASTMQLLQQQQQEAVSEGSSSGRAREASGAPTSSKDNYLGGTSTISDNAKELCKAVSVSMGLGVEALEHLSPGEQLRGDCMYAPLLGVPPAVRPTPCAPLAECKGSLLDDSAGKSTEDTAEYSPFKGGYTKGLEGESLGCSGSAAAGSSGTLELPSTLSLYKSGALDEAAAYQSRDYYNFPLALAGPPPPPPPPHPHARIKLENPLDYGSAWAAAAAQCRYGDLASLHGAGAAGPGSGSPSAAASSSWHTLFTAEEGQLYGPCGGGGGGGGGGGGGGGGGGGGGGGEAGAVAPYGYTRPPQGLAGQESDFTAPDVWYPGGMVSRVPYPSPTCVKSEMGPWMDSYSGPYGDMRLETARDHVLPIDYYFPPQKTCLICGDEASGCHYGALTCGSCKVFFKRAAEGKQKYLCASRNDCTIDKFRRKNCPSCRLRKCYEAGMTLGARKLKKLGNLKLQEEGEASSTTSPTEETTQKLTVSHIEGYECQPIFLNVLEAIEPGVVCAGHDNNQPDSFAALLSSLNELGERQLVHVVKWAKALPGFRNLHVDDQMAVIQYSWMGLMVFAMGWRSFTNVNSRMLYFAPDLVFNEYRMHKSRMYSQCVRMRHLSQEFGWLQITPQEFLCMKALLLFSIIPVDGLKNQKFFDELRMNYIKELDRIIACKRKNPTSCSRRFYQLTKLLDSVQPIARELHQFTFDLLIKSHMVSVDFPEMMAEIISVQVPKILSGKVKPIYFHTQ
Test: qHTS assay to identify small molecule antagonists of the androgen receptor (AR) signaling pathway using the MDA cell line (AID 743042; note: nearly all actives have a fitted effect of over 55% in size)
Conditions: MDA-kb2 AR-luc, MMTV luciferase, R1881 antagonist, 16 h; series mostly up to 70.3 µM; activity change, negative = inhibition: at the top concentration
How it was run: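 MDA-kb2 breast carcinoma cells carrying MMTV-luciferase (AR/GR responsive) were co-treated with compounds and the agonist R1881 for 16 h at 37C. Inhibition read as ONE-Glo luminescence; CellTiter-Fluor fluorescence measured in parallel for cytotoxicity.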

SMILES	outcome
Cc1ccc(C)c(OCCCC(C)(C)C(=O)O)c1	inactive
Oc1ccc(/C=C/c2cc(O)cc(O)c2)cc1	inactive
CC(C)[C@@H]1CC[C@@H](C)C[C@H]1O	inactive
C1N2CN3CN1CN(C2)C3	inactive
O=C(c1ccccc1)c1ccccc1	inactive
CCCN(CCC)S(=O)(=O)c1ccc(C(=O)O)cc1	inactive
CCCCC(CC)COC(=O)/C=C/c1ccc(OC)cc1 (configuration not stated)	inactive

System: not listed separately
Test: qHTS assay to identify small molecule antagonists of the thyroid receptor (TR) signaling pathway - cell viability counter screen (AID 743064); note: nearly all actives have a fitted effect of over 50% in size; note: potency is the fitted concentration of half-maximal effect
Conditions: GH3.TRE-Luc viability, CellTiter-Fluor, 24 h; series mostly up to 70.3 µM; activity change, negative = cytotoxic: at the top concentration
How it was run: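 GH3.TRE-Luc cells, 4 h pre-plating; cpd + T3 1 nM final; 37 °C 23.5 h; CellTiter-Fluor 30 min; fluorescence read.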

SMILES	Potency
Oc1ccc(/C=C/c2cc(O)cc(O)c2)cc1	inactive and 27.6 µM (active) and 27.3 µM (active)
NC(=O)NC1NC(=O)NC1=O (configuration not stated)	inactive
C1N2CN3CN1CN(C2)C3	inactive
Cn1c(=O)c2[nH]cnc2n(C)c1=O	inactive
CCCC(O)C(CC)CO (configuration not stated)	inactive
O=C(O)C(=O)O	inactive
O=C(O)CCCCCCCC(=O)O	inactive
N=C(N)c1ccc(OCCCCCOc2ccc(C(=N)N)cc2)cc1	60.8 µM (active) and 46.4 µM (active)
NS(=O)(=O)c1cc(C(=O)O)c(NCc2ccco2)cc1Cl	inactive
CCCCOC(=O)CC(CC(=O)OCCCC)(OC(C)=O)C(=O)OCCCC	inactive
CC(O)CO (configuration not stated)	inactive
CCCCC(CC)COC(=O)/C=C/c1ccc(OC)cc1 (configuration not stated)	inactive
Cc1cn([C@H]2C[C@H](N=[N+]=[N-])[C@@H](CO)O2)c(=O)[nH]c1=O	inactive

— PubChem BioAssay (Tox21)
